Here are results for six compounds from PubChem BioAssay (EPA / NIEHS).

The structures appear in SMILES notation. Active and inactive are the calls of the source. The calls were made as follows: active = hit-call score of the fitted dose curve at least 0.9, where 1 is the maximum; inactive = score below 0.9.

Read-out in assay [1]: Interleukin-1 alpha (IL1a), IL1A (gene 3552)
Kind of assay: BSK_KF3CT_IL1a: BioMAP Diversity Plus: KF3CT Assay for Interleukin-1 alpha (IL1a) Biomarker Activity (AID 2283070). The note with it: primary human keratinocytes with fibroblasts; actives raise or lower the signal. The method, boiled down:
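Chemicals were dosed onto co-cultured human keratinocytes and foreskin fibroblasts, IL-1a was quantified by ELISA at 24 h, and activity was fitted in both directions relative to DMSO controls.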

Read-out in assay [2]: TIMP metallopeptidase inhibitor 2 (TIMP2), TIMP2 (gene 7077)
The assay can be described thus: BSK_KF3CT_TIMP2: BioMAP Diversity Plus: KF3CT Assay for TIMP metallopeptidase inhibitor 2 (TIMP2) Biomarker Activity (AID 2283071). The note with it: primary human keratinocytes with fibroblasts; actives raise or lower the signal. The method, boiled down:
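Cells: human keratinocytes co-cultured with foreskin fibroblasts. Treat with chemical, 24 h. Measure TIMP-2 by ELISA; fit curves bidirectionally vs DMSO baseline.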

Read-out in assay [3]: Transforming growth factor beta 1 (TGFb1), TGFB1 (gene 7040)
Kind of assay: BSK_KF3CT_TGFb1: BioMAP Diversity Plus: KF3CT Assay for Transforming growth factor beta 1 (TGFb1) Biomarker Activity (AID 2283072). The note with it: primary human keratinocytes with fibroblasts; actives raise or lower the signal. The method, boiled down:
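Primary human skin cells (keratinocytes, foreskin fibroblasts) were co-cultured, exposed to test chemical and sampled at 24 h. TGF-b1 levels were measured by ELISA and fitted bidirectionally relative to DMSO.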

Read-out in assay [4]: C-C motif chemokine 2 (Homo sapiens) (UniProt P13500)
Kind of assay: BSK_KF3CT_MCP1: BioMAP Diversity Plus: KF3CT Assay for Monocyte Chemoattractant Protein 1 (MCP1/CCL2) Biomarker Activity (AID 2283073). The settings on record: primary human keratinocytes with fibroblasts; actives raise or lower the signal. An outline of the steps:
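Keratinocytes and foreskin fibroblasts were co-cultured, dosed with chemical, and sampled 24 h later. MCP-1 was quantified by ELISA, and the endpoint was analyzed with bidirectional fitting using DMSO as negative control.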

Read-out in assay [5]: Matrix Metallopeptidase 9 (MMP9), MMP9 (gene 4318)
The assay can be described thus: BSK_KF3CT_MMP9: BioMAP Diversity Plus: KF3CT Assay for Matrix Metallopeptidase 9 (MMP9) Biomarker Activity (AID 2283074).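 As to AC50: MMP9 protein level quantified by ELISA in the co-culture.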 The note with it: primary human keratinocytes with fibroblasts; actives raise or lower the signal. The method, boiled down: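 Human keratinocyte/foreskin fibroblast co-culture; compound added; 24 h; MMP-9 by ELISA; bidirectional fit vs DMSO baseline.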

Read-out in assay [6]: urokinase plasminogen activator (uPA), PLAU (gene 5328)
The assay can be described thus: BSK_KF3CT_uPA: BioMAP Diversity Plus: KF3CT Assay for urokinase plasminogen activator (uPA) Biomarker Activity (AID 2283075). The settings on record: primary human keratinocytes with fibroblasts; actives raise or lower the signal. An outline of the steps:
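ELISA readout of uPA, analyzed for signal gain or loss relative to DMSO, from a human primary keratinocyte–foreskin fibroblast co-culture measured 24 h after chemical treatment.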

Read-out in assay [7]: E-selectin (Homo sapiens) (UniProt P16581)
Kind of assay: BSK_LPS_Eselectin: BioMAP Diversity Plus: LPS Assay for Eselectin Biomarker Activity (AID 2283077). The settings on record: primary human HUVEC with PBMC; actives raise or lower the signal. An outline of the steps: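 Signal of E-selectin, detected by ELISA, served as the endpoint; cells were umbilical vein endothelium with PBMC, read 24 h after treatment. DMSO defined baseline, and both increases and decreases were fitted.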

Read-out in assay [8]: Interleukin-8 (IL8), CXCL8 (gene 3576)
The assay can be described thus: BSK_LPS_IL8: BioMAP Diversity Plus: LPS Assay for Interleukin-8 (IL8) Biomarker Activity (AID 2283078). The note with it: primary human HUVEC with PBMC; actives raise or lower the signal. The method, boiled down:
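Endothelial cells and PBMC from human donors are co-cultured, treated with chemicals and LPS, then assayed for IL-8 by ELISA after 24 h. Parallel SRB staining (0.1% SRB after 10% TCA fixation, 560 nm) flags cytotoxicity.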

The nature of assay [9]: BSK_LPS_SRB: Viability Assessment in the BioMAP Diversity Plus: LPS Assay (AID 2283079).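 Also: total protein by sulforhodamine B absorbance as a cytotoxicity measure; measured one day after compound addition; fitted in both directions against DMSO so loss or gain of signal counts.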 The settings on record: primary human HUVEC with PBMC. An outline of the steps: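 Overt cytotoxicity was gauged by sulforhodamine B total-protein staining in a primary human vascular endothelial and mononuclear cell co-culture 24 h post-dosing. Activity was fitted in both directions relative to DMSO.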

Read-out in assay [10]: Monocyte Chemoattractant Protein-1 (MCP1), CCL2 (gene 6347)
The assay can be described thus: BSK_LPS_MCP1: BioMAP Diversity Plus: LPS Assay for Monocyte Chemoattractant Protein-1 (MCP1) Biomarker Activity (AID 2283081).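 As to AC50: secreted MCP-1 protein quantified by ELISA in culture supernatant.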 The note with it: primary human HUVEC with PBMC; actives raise or lower the signal. The method, boiled down:
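LPS-stimulated HUVEC/PBMC co-culture; chemical, 24 h; MCP-1 by ELISA; bidirectional fit vs DMSO; cytotoxicity via SRB (0.1% stain, 10% TCA fix, 560 nm) in parallel wells.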

Read-out in assay [11]: Tissue Factor, F3 (gene 2152)
Kind of assay: BSK_LPS_TissueFactor: BioMAP Diversity Plus: LPS Assay for Tissue Factor Biomarker Activity (AID 2283084). The settings on record: primary human HUVEC with PBMC; actives raise or lower the signal. The method, boiled down: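 In this co-culture system of umbilical vein endothelium with PBMC, stimulated with LPS, cell-surface CD142 is detected by ELISA at 24 h. Endpoint values derive from bidirectional fitting, DMSO serving as baseline.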

Read-out in assay [12]: Tumor necrosis factor (Homo sapiens) (UniProt P01375)
The assay can be described thus: BSK_LPS_TNFa: BioMAP Diversity Plus: LPS Assay for Tumour Necrosis Factor alpha (TNFa) Biomarker Activity (AID 2283085). The settings on record: primary human HUVEC with PBMC; actives raise or lower the signal. The method, boiled down:
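Read-out is ELISA of TNFa in primary human endothelial cell–PBMC co-cultures at 24 h after compound. Activity in either direction was fitted against DMSO.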

Read-out in the next assay: CD38, CD38 (gene 952)
The assay can be described thus: BSK_SAg_CD38: BioMAP Diversity Plus: SAg Assay for CD38 Biomarker Activity (AID 2283087). The note with it: primary human HUVEC with PBMC; actives raise or lower the signal. The method, boiled down: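 Human HUVEC plus PBMC co-culture stimulated with superantigen; CD38 measured by ELISA 24 h after chemical dosing. Fluorescence read-out, bidirectional fit against DMSO; cytotoxicity tracked in parallel by SRB and Alamar Blue.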

Read-out in assay [13]: CD40, CD40 (gene 958)
Kind of assay: BSK_SAg_CD40: BioMAP Diversity Plus: SAg Assay for CD40 Biomarker Activity (AID 2283088). The settings on record: primary human HUVEC with PBMC; actives raise or lower the signal. The method, boiled down:
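Fluorescence ELISA read-out of CD40 from umbilical vein endothelium plus peripheral blood mononuclear cells, sampled 24 h after dosing. Values come from bidirectional curve fitting with DMSO as baseline.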

Read-out in the next assay: CD69, CD69 (gene 969)
Kind of assay: BSK_SAg_CD69: BioMAP Diversity Plus: SAg Assay for CD69 Biomarker Activity (AID 2283089). The note with it: primary human HUVEC with PBMC; actives raise or lower the signal. The method, boiled down:
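Primary human vascular co-culture (umbilical vein endothelium with peripheral blood mononuclear cells) exposed to test chemical for 24 h. CD69 levels quantified by fluorescence ELISA; DMSO served as negative control for bidirectional fitting.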

Read-out in assay [14]: Interleukin-1 alpha (IL1a), IL1A (gene 3552)
The assay can be described thus: BSK_LPS_IL1a: BioMAP Diversity Plus: LPS Assay for Interleukin-1 alpha (IL1a) Biomarker Activity (AID 2283080). The note with it: primary human HUVEC with PBMC; actives raise or lower the signal. The method, boiled down:
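Measured: IL-1 alpha via ELISA at 24 h in LPS-activated human umbilical vein endothelium–PBMC co-culture. Baseline: DMSO, bidirectional fitting.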

Read-out in assay [15]: CD40, CD40 (gene 958)
The assay can be described thus: BSK_LPS_CD40: BioMAP Diversity Plus: LPS Assay for CD40 Biomarker Activity (AID 2283076). The settings on record: primary human HUVEC with PBMC; actives raise or lower the signal. An outline of the steps:
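CD40 signal, measured by ELISA, is fitted in both directions relative to DMSO vehicle. The system is an LPS-driven human vascular primary co-culture of endothelial cells and PBMC, sampled 24 h after compound addition.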

Chain of E-selectin (Homo sapiens) (P16581 whole entry, looked up): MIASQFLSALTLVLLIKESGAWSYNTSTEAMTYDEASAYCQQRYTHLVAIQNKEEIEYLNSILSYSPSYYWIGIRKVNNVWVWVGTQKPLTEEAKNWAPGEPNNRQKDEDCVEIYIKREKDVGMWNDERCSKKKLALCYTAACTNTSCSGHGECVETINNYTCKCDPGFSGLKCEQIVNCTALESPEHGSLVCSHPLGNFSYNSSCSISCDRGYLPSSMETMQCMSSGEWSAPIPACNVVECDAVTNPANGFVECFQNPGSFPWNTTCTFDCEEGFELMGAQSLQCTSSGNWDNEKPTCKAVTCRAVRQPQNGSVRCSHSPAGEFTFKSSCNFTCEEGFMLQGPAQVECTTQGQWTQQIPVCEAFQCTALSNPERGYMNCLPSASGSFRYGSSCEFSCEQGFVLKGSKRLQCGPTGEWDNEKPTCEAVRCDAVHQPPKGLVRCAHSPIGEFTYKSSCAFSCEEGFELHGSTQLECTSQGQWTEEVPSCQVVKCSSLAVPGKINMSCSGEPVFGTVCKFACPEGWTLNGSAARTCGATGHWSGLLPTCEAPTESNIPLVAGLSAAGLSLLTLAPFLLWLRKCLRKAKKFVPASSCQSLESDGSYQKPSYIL
Chain of Tumor necrosis factor (Homo sapiens) (P01375 whole entry, looked up): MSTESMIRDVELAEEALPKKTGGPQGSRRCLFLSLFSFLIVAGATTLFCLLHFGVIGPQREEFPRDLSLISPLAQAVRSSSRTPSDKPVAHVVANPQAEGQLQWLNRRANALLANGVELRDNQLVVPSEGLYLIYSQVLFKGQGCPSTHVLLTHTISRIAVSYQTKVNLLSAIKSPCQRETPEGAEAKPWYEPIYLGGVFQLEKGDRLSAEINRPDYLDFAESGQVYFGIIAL

With `C#C[C@]1(O)CC[C@H]2[C@@H]3CCc4cc(O)ccc4[C@H]3CC[C@@]21C`, the outcome in assay [1], in assay [2], in assay [3], in [4], in assay [5] and in [6] was inactive. Moreover, the outcome in [7] was “inactive”; in assay [11] it was “inactive”; in [12] it was “inactive”; with CD38, CD38 (gene 952), “inactive”; with CD40, CD40 (gene 958) [13] it was “inactive”; in the assay with CD69, CD69 (gene 969), “inactive”. The AC50 in assay [8] is 31.2 µM (active); in assay [9], 9.58 µM (active); in assay [10] it was 6.83 µM (active).
Turning to `CCCCCCCC1CCCC1=O` (stereo unspecified), the outcome in [1], in assay [7], in assay [8], in [9], in assay [14] and in assay [10] was inactive. The outcome was “inactive” in assay [12]; “inactive” in the assay with CD38, CD38 (gene 952); “inactive” in the assay with CD40, CD40 (gene 958) [13]; “inactive” with CD69, CD69 (gene 969). Besides, the AC50 is 31.3 µM (active) in [2]; 36.3 µM (active) in assay [3]; 31.5 µM (active) in assay [4]; 28.7 µM (active) in assay [5]; 35.6 µM (active) in [6].
Consider `CC(=O)OCC=C(C)CCC=C(C)CCC=C(C)C`, for which the result in assay [1], in assay [2], in [3], in assay [4], in assay [5] and in [6] was inactive. For the same compound, the outcome was “inactive” with CD40, CD40 (gene 958) [15]; “inactive” in [7]; “inactive” in [8]; “inactive” in [9]; “inactive” in assay [14]; “inactive” in assay [10]. Moreover, the outcome is “inactive” in assay [12]; “inactive” with CD38, CD38 (gene 952); “inactive” with CD40, CD40 (gene 958) [13]; “inactive” with CD69, CD69 (gene 969).
As to `CC(C)(C)c1cccc(O)c1`, the result in assay [1], in assay [2], in assay [3], in assay [4], in assay [5] and in [6] was inactive. The outcome with CD40, CD40 (gene 958) [15] is “inactive”; in assay [7], “inactive”; in assay [8], “inactive”; in [9], “inactive”; in [10], “inactive”; in assay [11] it was “inactive”. Further, the outcome in assay [12] was “inactive”; in the assay with CD38, CD38 (gene 952) it was “inactive”; with CD40, CD40 (gene 958) [13], “inactive”; with CD69, CD69 (gene 969), “inactive”.
In the case of `CC(=O)CCC=C(C)CCC=C(C)C`, the result in assay [1], in assay [2], in assay [3], in assay [4], in [5] and in assay [6] was inactive. In addition, the outcome in assay [7] was “inactive”; in [8], “inactive”; in assay [9], “inactive”; in assay [10], “inactive”; in [12], “inactive”; with CD38, CD38 (gene 952) it was “inactive”. Also, the outcome with CD40, CD40 (gene 958) [13] is “inactive”; with CD69, CD69 (gene 969), “inactive”.
Regarding `COC(=O)c1ccc(C(=O)OC)cc1`, the outcome in assay [1], in assay [2], in [3], in assay [4], in assay [5] and in assay [6] was inactive. For the same compound, the outcome in the assay with CD40, CD40 (gene 958) [15] was “inactive”; in [7] it was “inactive”; in [8] it was “inactive”; in assay [9] it was “inactive”; in assay [10] it was “inactive”; in assay [12], “inactive”. For the same compound, the outcome is “inactive” with CD38, CD38 (gene 952); “inactive” with CD40, CD40 (gene 958) [13]; “inactive” in the assay with CD69, CD69 (gene 969).

Broadly, the AC50 is the midpoint of the concentration-response curve, whichever way the signal moves.
